Data: PubChem BioAssay (Tox21)
Where “and” joins values, the source holds several entries; their conditions need not be identical. Equal entries are not always repeated. Records with an inconclusive call do not appear. Calls of active or inactive are those of the source. Unless noted, the call rests on the fitted dose curve; in most records, active means well fitted curve in the direction sought with a large enough effect in the repeat runs; inconclusive means weak or mixed curves; inactive means no such curve, though single readings can be large; an effect the other way counts as inactive or inconclusive.

Legend:
[1] = A CellTox Green Cytotoxicity Assay to monitor cytotoxicity in HEK293 cells - 32 hour (AID 1224881); further: nearly all actives have a fitted effect of over 40% in size; further: potency means the concentration at half of the fitted maximal effect
Summary of the method: (§1)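 Real-time, in one plate: 600 HEK293 cells/well with dead-cell DNA dye, pinned compound after 5 h, 37 C incubation over 40 h; viable cells give no appreciable fluorescence.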

[2] = A CellTox Green Cytotoxicity Assay to monitor cytotoxicity in HepG2 cells - 0 hour (AID 1224882); further: nearly all actives have a fitted effect of over 35% in size; further: potency means the concentration at half of the fitted maximal effect; on Cytotoxicity: on the % scale 0 is the no-effect control and ±100 the full control effect
Summary of the method: (§2)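 Cytotoxicity was tracked as dead-cell DNA fluorescence in HepG2 cells treated with test compounds at 37 C; each time-point value comes from one kinetic series spanning 0, 8, 16, 24, 32 and 40 h.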

[3] = A CellTox Green Cytotoxicity Assay to monitor cytotoxicity in HepG2 cells - 32 hour (AID 1224883); further: nearly all actives have a fitted effect of over 50% in size; further: potency means the concentration at half of the fitted maximal effect
Summary of the method: as §2

[4] = A CellTox Green Cytotoxicity Assay to monitor cytotoxicity in HEK293 cells - 8 hour (AID 1224884); further: nearly all actives have a fitted effect of over 35% in size; further: potency means the concentration at half of the fitted maximal effect
Summary of the method: as §1

[5] = qHTS RealTime-Glo MT Cell Viability Assay in HepG2 cells - 16 hour (AID 1224885); further: nearly all actives have a fitted effect of over 50% in size; further: potency means the concentration at half of the fitted maximal effect
Summary of the method: (§3)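 Cells + NanoLuc/prosubstrate dispensed (600 cells/well) → 5 h at 37 C/5% CO2 → compounds in DMSO transferred → 40 h incubation at 37 C, luminescence read at 0, 8, 16, 24, 32, 40 h.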

[6] = A CellTox Green Cytotoxicity Assay to monitor cytotoxicity in HEK293 cells - 16 hour (AID 1224888); further: nearly all actives have a fitted effect of over 35% in size; further: potency means the concentration at half of the fitted maximal effect
Summary of the method: as §1

[7] = qHTS RealTime-Glo MT Cell Viability Assay in HepG2 cells - 0 hour (AID 1224889); further: on the % scale 0 is the no-effect control and ±100 the full control effect; nearly all actives have a fitted effect of over 50% in size
Summary of the method: as §3

[8] = A CellTox Green Cytotoxicity Assay to monitor cytotoxicity in HepG2 cells - 8 hour (AID 1224890); further: nearly all actives have a fitted effect of over 45% in size; further: potency means the concentration at half of the fitted maximal effect
Summary of the method: as §2

[9] = qHTS assay to identify small molecule antagonists of the androgen receptor (AR) signaling pathway using the MDA cell line in the presence of 0.5 nM R1881 - cell viability counter screen (AID 1259242); further: nearly all actives have a fitted effect of over 45% in size; further: potency means the concentration at half of the fitted maximal effect
Summary of the method: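 Cells seeded at 3,000/well and allowed 5 hr at 37C, 0% CO2 before compound transfer and R1881 (0.5 nM final) addition; 16 hr later, live-cell protease fluorescence indicated cytotoxicity.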

[10] = qHTS assay to identify small molecule HDAC inhibitors (AID 1259364); further: potency means the concentration at half of the fitted maximal effect;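 further: wild-type HCT-116 cells with endogenous class I/II HDAC activity; nearly all actives have a fitted effect of over 45% in size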
Summary of the method: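 HCT-116 wt cells, 1,500/well, overnight attach. Compounds (DMSO) 2 h, 37 °C. HDAC-Glo I/II, 30 min RT. Luminescence.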

[11] = qHTS assay to identify small molecule HDAC inhibitors - cell viability counter screen (AID 1259365); further: series mostly up to about 92 µM; on the % scale 0 is the no-effect control and ±100 the full control effect; nearly all actives have a fitted effect of over 50% in size
Summary of the method: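 Viability readout: CellTiter-Glo luminescence. Wild-type HCT-116 cells, 2hr compound treatment following overnight attachment at 37 C.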

[12] = qHTS assay to identify small molecule antagonists of the sonic hedgehog signaling (Shh) pathway - cell viability counter screen (AID 1259367); further: nearly all actives have a fitted effect of over 55% in size; further: potency means the concentration at half of the fitted maximal effect
Summary of the method: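 Viability was read by CellTiter-Fluor fluorescence in the same wells, reagent added 23 hr into compound treatment and incubated 1 hr at 37C. The 3T3 Gli1-Luc reporter cells (2,000/well) received conditioned medium after compound and ran 24 hr.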

[13] = qHTS assay to identify small molecule antagonists of the estrogen receptor alpha (ER-alpha) signaling pathway using the BG1 cell line in the presence of 0.1 nM 17-beta-estradiol - cell viability counter screen (AID 1259241); further: nearly all actives have a fitted effect of over 40% in size; further: potency means the concentration at half of the fitted maximal effect
Summary of the method: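 The cell line endogenously expresses full-length ER-alpha and carries four EREs driving luciferase. Cells are cultured 5 days hormone-free, treated 22 hr with compounds and 0.1 nM estradiol, then viability is read by fluorescence.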

[14] = target: Estrogen receptor (Homo sapiens) (UniProt P03372); experiment: qHTS assay to identify small molecule antagonists of the estrogen receptor alpha (ER-alpha) signaling pathway using the BG1 cell line in the presence of 0.1 nM 17-beta-estradiol (AID 1259244); further: nearly all actives have a fitted effect of over 50% in size; further: potency means the concentration at half of the fitted maximal effect
Summary of the method: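 Luciferase signal from VM7Luc4E2 ERE-reporter cells, co-dosed with test compound and 0.1 nM final 17beta-estradiol for 22 h, read with ONE-Glo.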

[15] = qHTS assay to identify small molecule agonists of the sonic hedgehog signaling (Shh) pathway - cell viability counter screen (AID 1259366); further: nearly all actives have a fitted effect of over 50% in size; further: potency means the concentration at half of the fitted maximal effect
Summary of the method: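 Viability measured fluorometrically (CellTiter-Fluor, 1hr, 37C) in 3T3 Gli1-Luc reporter cells after 23hr compound exposure within a 24hr incubation at 37C/5% CO2.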

[16] = qHTS RealTime-Glo MT Cell Viability Assay in HEK293 cells - 24 hour (AID 1224886); further: nearly all actives have a fitted effect of over 50% in size; further: potency means the concentration at half of the fitted maximal effect
Summary of the method: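 Tox21 10K qHTS, HEK293, 600 cells/well, RealTime-Glo reagent co-dispensed with cells; 5 h preincubation, compound by pintool, 37 C, luminescence at 0–40 h.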

[17] = qHTS RealTime-Glo MT Cell Viability Assay in HEK293 cells - 8 hour (AID 1224887); further: nearly all actives have a fitted effect of over 50% in size; further: potency means the concentration at half of the fitted maximal effect
Summary of the method: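 Kinetic, non-lysing viability readout. Seed HEK293 (600/well) with reagent, incubate 5 h at 37 C/5% CO2, pin 23 nL compound in DMSO, incubate at 37 C, read luminescence at 0, 8, 16, 24, 32, 40 h.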

[18] = target: Androgen receptor (Homo sapiens) (UniProt P10275); experiment: qHTS assay to identify small molecule antagonists of the androgen receptor (AR) signaling pathway using the MDA cell line in the presence of 0.5 nM R1881 (AID 1259243)
Summary of the method: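 Luminescence from an AR/GR-responsive MMTV-luciferase construct in MDA-kb2 breast carcinoma cells, read 30 min after ONE-Glo, following 16 hr co-treatment with compounds and 0.5 nM R1881.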

[19] = qHTS assay to identify small molecule agonists of the sonic hedgehog signaling (Shh) pathway (AID 1259368; calls by dose curve;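 further: NIH/3T3-derived 3T3Gli1-Luc cells carrying a stable Gli1-driven firefly luciferase reporter; series mostly up to about 92 µM; on the % scale 0 is the no-effect control and ±100 the full control effect; nearly all actives have a fitted effect of over 15% in size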)
Summary of the method: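 Following a 24 hr incubation with DMSO-dissolved compounds at 37 C, 5% CO2, Gli1-Luc NIH/3T3-derived cells received luciferase reagent for 30 min at room temperature prior to luminescence measurement.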

[20] = qHTS assay to identify small molecule phospholipidosis (PLD) inducers (AID 1259344; active means well fitted curve in the direction sought with a large enough effect; an effect the other way counts as inactive or inconclusive; further: on the % scale 0 is the no-effect control and ±100 the full control effect)
Summary of the method: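 Phospholipid accumulation was scored by imaging: fixed, Hoechst-counterstained HepG2 cells stained with LipidTOX Red after 24 h compound exposure at 37 C. Read-outs were pit count and pit intensity per well or per cell, with amiodarone and DMSO controls.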

Androgen receptor (Homo sapiens), sequence (P10275 whole entry, looked up): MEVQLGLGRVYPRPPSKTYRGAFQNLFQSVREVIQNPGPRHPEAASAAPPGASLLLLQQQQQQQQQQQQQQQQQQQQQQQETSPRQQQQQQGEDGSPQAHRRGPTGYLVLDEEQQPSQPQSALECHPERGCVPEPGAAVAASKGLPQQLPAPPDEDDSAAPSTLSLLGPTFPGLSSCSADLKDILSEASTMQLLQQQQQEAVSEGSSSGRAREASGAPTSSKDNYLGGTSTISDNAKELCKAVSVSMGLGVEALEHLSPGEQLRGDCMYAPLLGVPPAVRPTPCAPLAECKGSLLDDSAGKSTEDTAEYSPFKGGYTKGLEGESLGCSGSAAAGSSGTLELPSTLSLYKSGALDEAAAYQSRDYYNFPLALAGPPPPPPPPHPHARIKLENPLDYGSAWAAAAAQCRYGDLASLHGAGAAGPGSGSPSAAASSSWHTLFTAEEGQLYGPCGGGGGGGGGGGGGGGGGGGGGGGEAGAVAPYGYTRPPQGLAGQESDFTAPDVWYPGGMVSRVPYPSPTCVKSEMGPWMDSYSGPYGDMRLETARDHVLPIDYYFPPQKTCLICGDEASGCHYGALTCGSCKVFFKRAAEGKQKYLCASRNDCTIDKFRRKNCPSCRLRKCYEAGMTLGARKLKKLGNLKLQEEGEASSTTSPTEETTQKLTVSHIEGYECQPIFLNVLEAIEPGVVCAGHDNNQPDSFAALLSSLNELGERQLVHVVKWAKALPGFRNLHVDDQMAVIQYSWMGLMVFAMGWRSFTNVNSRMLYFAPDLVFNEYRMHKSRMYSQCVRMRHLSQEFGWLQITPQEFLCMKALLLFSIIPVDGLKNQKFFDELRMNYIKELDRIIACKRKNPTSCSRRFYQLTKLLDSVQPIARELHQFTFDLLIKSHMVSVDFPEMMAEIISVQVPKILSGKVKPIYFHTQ
Estrogen receptor (Homo sapiens), sequence (P03372 whole entry, looked up): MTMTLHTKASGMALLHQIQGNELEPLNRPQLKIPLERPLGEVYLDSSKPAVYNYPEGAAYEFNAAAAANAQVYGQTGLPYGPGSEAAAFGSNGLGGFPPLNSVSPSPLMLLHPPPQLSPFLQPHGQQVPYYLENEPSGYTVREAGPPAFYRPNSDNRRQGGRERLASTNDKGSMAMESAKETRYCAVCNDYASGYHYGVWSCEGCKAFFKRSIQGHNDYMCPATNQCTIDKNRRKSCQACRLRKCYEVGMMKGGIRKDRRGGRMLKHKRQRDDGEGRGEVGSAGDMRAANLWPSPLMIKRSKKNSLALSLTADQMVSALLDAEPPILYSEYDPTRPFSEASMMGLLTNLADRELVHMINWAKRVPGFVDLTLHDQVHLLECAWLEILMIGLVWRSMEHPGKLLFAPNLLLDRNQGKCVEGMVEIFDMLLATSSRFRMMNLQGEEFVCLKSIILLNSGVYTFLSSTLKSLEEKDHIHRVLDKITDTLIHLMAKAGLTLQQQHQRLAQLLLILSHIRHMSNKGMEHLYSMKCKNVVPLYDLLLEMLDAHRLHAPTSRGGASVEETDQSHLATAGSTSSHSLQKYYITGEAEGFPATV

c1ccc2c(c1)cc1ccc3cccc4ccc2c1c34
active: Potency [3] 7.05 µM
inactive: Potency [1] | Potency [2] | Potency [4] | Potency [5] | Potency [6] | Potency [7] | Potency [8] | Potency [9] | Potency [10] | Potency [11] | Potency [12]

Oc1cc(Cl)cc(Cl)c1
inactive: Potency [2] | Potency [3] | Potency [4] | Potency [5] | Potency [7] | Potency [8] | Potency [13] | Potency [9] | Potency [14] | Potency [10] | Potency [11] | Potency [15] | Potency [12]
active: Potency [1] 49.5 µM

N#CC(C#N)=NNc1cccc(Cl)c1
inactive: Potency [1] | Potency [2] | Potency [4] | Potency [17] | Potency [6] | Potency [8] | Potency [11] | Potency [19]
active: Potency [3] 13.8 µM | Potency [16] 5.49 µM | Potency [13] 12.2 µM | Potency [9] 2.43 µM | Potency [18] 1.54 µM | Potency [14] 1.09 µM | Potency [10] 24.3 µM | Potency [15] 27.3 µM | Potency [12] 27.3 µM

CN1CCc2cc(Cl)c(O)cc2[C@H]2c3ccccc3CC[C@@H]21
inactive: Potency [1] | Potency [2] | Potency [3] | Potency [4] | Potency [5] | Potency [17] | Potency [6] | Potency [7] | Potency [8] | Potency [9] | Potency [14] | outcome [20] | Potency [10] | Potency [11] | Potency [19]
active: Potency [15] 4.73 µM | Potency [12] 11.9 µM

CO/N=C(/C1=NOCCO1)c1ccccc1Oc1ncnc(Oc2ccccc2Cl)c1F
active: Potency [9] 17.2 µM | Potency [14] 4.85 µM
inactive: Potency [1] | Potency [2] | Potency [3] | Potency [4] | Potency [16] | Potency [17] | Potency [6] | Potency [7] | Potency [8] | Potency [10] | Potency [11] | Potency [15] | Potency [12] | Potency [19]

CC1(C)[C@H](/C=C2\CCSC2=O)[C@@H]1C(=O)OCc1coc(Cc2ccccc2)c1
active: Potency [17] 38.9 µM
inactive: Potency [1] | Potency [2] | Potency [3] | Potency [4] | Potency [7] | Potency [8] | Potency [9] | Potency [10] | Potency [11] | Potency [15] | Potency [12] | Potency [19]

O=S1OCC2C(CO1)C1(Cl)C(Cl)=C(Cl)C2(Cl)C1(Cl)Cl (centres undefined)
inactive: Potency [2] | Potency [7] | Potency [13] | Potency [9] | Potency [14] | Potency [10] | Potency [11] | Potency [19]
active: Potency [1] 49 µM and 54.9 µM | Potency [3] 54.9 µM | Potency [5] 48.9 µM | Potency [16] 21.9 µM and 38.9 µM | Potency [17] 43.6 µM | Potency [8] 54.9 µM | Potency [18] 48.6 µM and 54.4 µM | Potency [12] 48.5 µM

O=C(N[C@@H]1N=C(c2ccccc2F)c2cccc3c2N(CC3)C1=O)c1cc2ccccc2[nH]1
active: Potency [1] 6.01 µM | Potency [2] 26.8 µM | Potency [3] 19 µM | Potency [4] 9.52 µM | Potency [6] 5.35 µM | Potency [8] 21.3 µM
inactive: Potency [16] | Potency [17] | Potency [9] | PLD induction [20] -5.27% [at 0.306 µM] | Potency [11] | Potency [15] | Potency [12] | Potency [19]

C1=CCC=C1
inactive: Potency [1] | Potency [2] | Potency [3] | Potency [4] | Potency [17] | Potency [6] | Potency [7] | Potency [8] | Potency [13] | Potency [9] | Potency [10] | Potency [11] | Potency [15] | Potency [12] | Potency [19]

C#CCC1=C(C)C(OC(=O)C2C(C=C(C)C)C2(C)C)CC1=O (centres undefined)
inactive: Potency [1] | Potency [2] | Potency [3] | Potency [4] | Potency [5] | Potency [6] | Potency [7] | Potency [8] | Potency [9] | Potency [10] | Potency [11] | Potency [15] | Potency [19]

O=C1C[C@@H]2OCC=C3CN4CC[C@]56c7ccccc7N1[C@H]5[C@H]2[C@H]3C[C@H]46
inactive: Potency [1] | Potency [2] | Potency [3] | Potency [4] | Potency [5] | Potency [6] | Potency [7] | Potency [8] | Potency [9] | outcome [20] | Potency [10] | Potency [11] | Potency [19]

CC(=O)[O-].CC(=O)[O-].O.O.O.[Pb+2]
inactive: Potency [1] | Potency [2] | Potency [3] | Potency [4] | Potency [5] | Potency [7] | Potency [8] | Potency [9] | Potency [10] | Potency [11] | Potency [15] | Potency [12]

CN1C(=O)[C@@H](NC(=O)c2cc3ccccc3[nH]2)N=C(c2ccccc2)c2ccccc21
inactive: Potency [1] | Potency [2] | Potency [3] | Potency [4] | Potency [16] | Potency [17] | Potency [7] | Potency [8] | Potency [13] | Potency [9] | outcome [20] | Potency [10] | Potency [11] | Potency [15] | Potency [12]

Brc1cccc(-c2ccccc2)c1
inactive: Potency [2] | Potency [3] | Potency [5] | Potency [16] | Potency [17] | Potency [8] | Potency [13] | Potency [9] | Potency [14] | Potency [10] | Potency [11] | Potency [15] | Potency [12] | Potency [19]
active: Potency [1] 49.3 µM

CCC(OC(C)=O)C(CC(C)NC)(c1ccccc1)c1ccccc1 (centres undefined)
inactive: Potency [2] | Potency [10] | Potency [11] | Potency [19]
active: Potency [1] 62.2 µM | Potency [3] 55.4 µM | Potency [16] 55.4 µM | Potency [6] 62.2 µM | Potency [9] 43.6 µM | Potency [18] 27.5 µM | Potency [14] 69.2 µM | Potency [12] 61.6 µM
